Measured values published in PubChem BioAssay (NCI).
This is part of a sample that, as a whole, favours compounds with a hit. Of some 83,000 tested, about 20% had one in any assay.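 Note: values are percent growth. 100 is the growth of untreated cells, values between 100 and 0 indicate rising inhibition; between -100 and 0 indicates cell death.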 Values without a mark were called inactive. The source made the active and inactive calls. Rule for the calls: active = growth percent below 10; inactive = the rest.

Test system: NCI-H322M lung
Assay: NCI-60 one-dose screen, 48 h (100 = growth as untreated, 0 = no growth, -100 = all killed)
Details: 10 µM

Going from Nc1c(C(=O)Nc2cccc(F)c2)sc2nc3c(cc12)C(=O)CCC3 to COc1ccc(Cl)cc1C(=O)Nc1nc2ccc(Cl)cc2s1, the growth rises from 58.8% to 85.6%.

Going from COc1ccc(-c2cc(/C=C3\C(=O)Nc4ccc(Cl)cc43)[nH]n2)cc1OC to COc1cc(-c2cc(/C=C/C(=O)c3ccc4c(c3)OCO4)[nH]n2)cc(OC)c1OC, the growth falls from 70.6% to 54.2%.

Compared with O=C1CC[C@@H]2CCCC[C@@H]2C1, O=c1oc2cc(OS(=O)(=O)c3ccccc3)ccc2c2c1CCCCC2 is lower in growth: 110% for the first, 82.6% for the second.

Going from COc1ccc2c(c1)O/C(=C\c1ccc([N+](=O)[O-])s1)C2=O to Nc1cc2c(cc1Cl)-c1ccc([N+](=O)[O-])cc1/C2=N\O, the growth rises from 29.7% to 50.1%.

Nc1nc(N)c2c(ccc3nccc32)[nH]1 was tested, and the growth was 61%.

For Cc1cc2c(C)c3cc(C)c(N)cc3nc2cc1N, the growth was -12.5% (active).

Test system: HOP-62 NSCLC
Assay: as above
Details: 10 µM

Compared with COc1cc(-c2cc(/C=C3\C(=O)Nc4cc(Cl)ccc43)[nH]n2)cc(OC)c1OC, COc1cc(-c2cc(/C=C3\C(=O)Nc4ccccc43)[nH]n2)cc(OC)c1OC is higher in growth: 43.3% for the first, 65% for the second.

First: CCCCCCc1cc(N=Nc2ccc(S(=O)(=O)Nc3cc(C)nc(C)n3)cc2)c(O)cc1O
Second: COc1cc(/C=C\c2cc(OC)c(OC)c(OC)c2)cc(NS(=O)(=O)c2ccc(Cl)cc2)c1OC
The growth of the first is higher: 107% for the first, 60.2% for the second.

First: N#CC1=C(Nc2ccccc2Cl)SC(c2ccccc2O)NC1=O (centres undefined)
Second: O=c1[nH]c2ccc(Cl)cc2c2ccccc12
The growth of the first is higher: 115% for the first, 72.2% for the second.

Going from COc1cc(-c2nc(Nc3nc4ccccc4s3)[nH]c(=O)c2C#N)cc(OC)c1O to COc1ccc(Cl)cc1C(=O)Nc1nc2ccc(Cl)cc2s1, the growth falls from 99.5% to 89.4%.

Going from CCCCCCCCCCCCCCCCCCOCC(COCCOCC[N+]1(CCCCCC(=O)[O-])CCCC1)Oc1ncccn1 (centres undefined) to CC(=O)c1nc2ccccc2n1CCN1CCN(C)CC1, the growth rises from 21.3% to 41%.

Going from COc1ccc(C2=NN(C(=O)c3ccc(S(C)(=O)=O)cc3)C(c3ccc(OC)c(OC)c3)C2)c(OC)c1 (centres undefined) to COc1cc(-c2cc(/C=C/C(=O)c3ccc4c(c3)OCO4)[nH]n2)cc(OC)c1OC, the growth falls from 74.4% to 48.7%.

Compared with COc1ccccc1CNCCCN1C(=O)c2ccc3c4c(ccc(c24)C1=O)C(=O)N(CCCN)C3=O, CC(=O)OCc1cc(-c2nc3ccccc3[nH]c2=O)nn1-c1ccc(Cl)cc1 is higher in growth: 18.7% for the first, 94.9% for the second.

First: Nc1nc(N)c(NC(=O)CNc2ccc(C(=O)O)cc2)c(N)n1
Second: Nc1nc(N)c2c(ccc3nccc32)[nH]1
The growth of the first is higher: 107% for the first, 74.8% for the second.

Compared with c1ccc(CP(Cc2ccccc2)c2ccccc2)cc1, COC(=O)C(C(C[N+](=O)[O-])c1ccccc1)=P(c1ccccc1)(c1ccccc1)c1ccccc1 (centres undefined) is lower in growth: 99.4% for the first, 96.1% for the second.

First: COC(=O)C1(C)Cc2cc(OC(C)=O)c(OC(C)=O)cc2N1 (centres undefined)
Second: COc1ccc(-c2cc(/C=C3\C(=O)Nc4ccc(Cl)cc43)[nH]n2)cc1OC
The growth of the first is higher: 117% for the first, 97.7% for the second.

Compared with COc1ccc(-c2nn(-c3cccc(NC(=O)Nc4ccc(Cl)c(C(F)(F)F)c4)c3)cc2-c2ccncc2)cc1Cl, O=C(Nc1nc(-c2ccccc2Cl)cs1)c1cc(-c2ccc(Cl)cc2)nc2ccc(Cl)cc12 is higher in growth: 25.2% for the first, 28.5% for the second.

Going from Cc1cccc(NC2=C(C#N)C(=O)NC3(CCCC3)S2)c1 to Nc1c(C(=O)Nc2cccc(F)c2)sc2nc3c(cc12)C(=O)CCC3, the growth falls from 98.7% to 69.3%.

Compared with O=C1/C(=C\c2ccc(F)cc2)CN(C(=O)c2ccccc2)C/C1=C\c1ccc(F)cc1, O=S(=O)(NCCCNc1nccc(-c2c(-c3ccc(F)cc3)nc3sccn23)n1)c1ccc2ccccc2c1 is higher in growth: 53.3% for the first, 81.3% for the second.

Going from S=C1SCC(c2ccccc2)S1 (centres undefined) to O=c1oc2cc(OS(=O)(=O)c3ccccc3)ccc2c2c1CCCCC2, the growth falls from 108% to 78.2%.

Compared with CCN(CC)Cc1cc(Nc2ccnc3cc(Cl)ccc23)ccc1OC, COc1ccc(NC2=NC(C)(CO)CS2)cc1 (centres undefined) is higher in growth: 88% for the first, 94.6% for the second.

First: CC(=O)N1N=C(c2ccc(Cl)cc2)CC1c1sc(Cl)nc1Cl (centres undefined)
Second: COc1ccc2c(c1)O/C(=C\c1ccc([N+](=O)[O-])s1)C2=O
The growth of the first is higher: 103% for the first, 45.6% for the second.

Compared with N#Cc1ncc(Br)c(NC2CCCCCC2)n1, O=C1CC[C@@H]2CCCC[C@@H]2C1 is lower in growth: 106% for the first, 96.7% for the second.

Nc1cc2c(cc1Cl)-c1ccc([N+](=O)[O-])cc1/C2=N\O showed a growth of 111%.

With COc1cc(C(=O)/C=C/c2cc(-c3cc(OC)c(OC)c(OC)c3)n[nH]2)cc(OC)c1OC the growth was -30.1% (active).
O=C(Nc1cccc(-n2cc(-c3ccncc3)c(-c3cc(O)cc(Cl)c3)n2)c1)Nc1ccc(Cl)c(C(F)(F)F)c1 was tested, and the growth was 8.99% (active).
For Nc1ncn(C2OC(CO)C(O)C2O)c(=O)n1 (centres undefined), the growth was -23% (active).
Cc1cc2c(C)c3cc(C)c(N)cc3nc2cc1N was tested, and the growth was 3.24% (active).
